Compound activity deposited in PubChem by National Center for Advancing Translational Sciences (NCATS).
HCV inhibitor – inhibitors of hepatitis C virus infection; Huh7.5.1 HCVcc-Cre infection, luciferase reporter, 44 h; Potency, µM (highest dose often 41.8 µM), inactives show at the highest dose activity change, negative = inhibition, most hits filed as inhibitors; hit rate 3.4% among 340,000; AID 651820; note: potency is the fitted concentration of half-maximal effect; % is set by controls: 0 for no effect and ±100 for the full control effect
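Seed cells (1,000/well) for 4 h; treat with compound and infect with HCVcc-Cre, moi about 0.5. Incubate 44 h, then detect luciferase activity.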
CHX counter – counter-screen for Shiga toxin inhibitors: cycloheximide protein synthesis inhibition; cell reporter, cycloheximide protein synthesis inhibition counterscreen; max response, %; hit rate 12% among 300,000; in the data active = max response mostly above about 13%, no sharp cut-off; inactive = mostly below about 14%; note: read at 38.3 µM for the half of the compounds with a filed dose; 0% is about no effect
Shiga inhibitor – Shiga toxin inhibition. Vero cells, Shiga toxin protein synthesis inhibition reporter. inhibition, % at 38.7 µM. hit rate 9.2% among 290,000. AID 2315; in the data active = inhibition mostly above about 28%, no sharp cut-off; inactive = mostly below about 43%; note: 0% is about no effect
Pf growth 48h – P. falciparum growth inhibition at 48 hours (one generation); hit rate 5.9% among 310,000; Potency, µM (series often up to 28.7 µM), for inactives: top-dose activity change, negative = inhibition, actives largely listed as inhibitors; P. falciparum luciferase growth in erythrocytes, 48 h; note: potency is the fitted concentration of half-maximal effect; % is set by controls: 0 for no effect and ±100 for the full control effect
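Compounds are pin-transferred into medium, infected erythrocytes (2% hematocrit, 0.1% parasitemia final) are added, and plates sit one parasite generation at 37 C in 5% CO2. Detection reagent is then added and luminescence measured.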
HCMV antiviral – human cytomegalovirus inhibition; HFF cells, HCMV-luciferase reporter, 72 h; hits give low values; activity change, negative = inhibition, % at 57.5 µM; hit rate 4.5% among 410,000; AID 1259415; in the data active = activity change below about -60%; inconclusive = no clear call, values can overlap the other calls; inactive = above about -39%; note: % is set by controls: 0 for no effect and ±100 for the full control effect
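Compounds were evaluated in HFFs infected with an HCMV luciferase reporter virus (MOI 1 PFU/cell). Luciferase in lysates collected 72 h post infection served as the replication measure.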
Pf growth 96h – P. falciparum growth inhibition at 96 hour, primary screen for plastid delayed-death inhibitors. P. falciparum luciferase reporter growth, 96 h. Potency, µM (highest dose often 28.7 µM), for inactives: top-dose activity change, negative = inhibition, hits mostly inhibitors. hit rate 6.9% among 320,000. AID 504834; note: potency is the fitted concentration of half-maximal effect; % is set by controls: 0 for no effect and ±100 for the full control effect
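Erythrocytes infected with luciferase-expressing P. falciparum were dispensed at 2% hematocrit and 0.05% parasitemia (final), then incubated with compounds 96 hours at 37 C in 5% CO2. Luminescence after detection reagent addition reported growth.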
The depositor's hits bear a star; u = inconclusive; x = no result given; + = active, no number; ! = a repeat was not active; [ ] = remark or other dose. The list is not random: actives were taken first. Their share in the collection is about 21%. Unless noted, calls come from the whole dose curve; as a rule, active = well fitted inhibition curve with a large enough effect; inconclusive = small, poorly fitted or top-dose-only effect, or another doubt; inactive = no such curve, though single readings can be large or run the other way.

SMILES	HCV inhibitor	CHX counter	Shiga inhibitor	Pf growth 48h	HCMV antiviral	Pf growth 96h
COc1ccc2[nH]c(N=Nc3ccccc3C)c(O)c2c1	u	16	+	83%	76	-29%
COC(=O)c1[nH]c2cccc(C)c2c1NC(=O)CN1CCN(c2ccccc2OC)CC1	-17%	-5	-7	u	u	-24%
O=C(Nc1cccc(-c2cn3cccnc3n2)c1)c1cccs1	-8%	8	-3	2%	15	u
CCN(CC)CCN(C(=O)c1ccc2c(c1)OCCO2)c1nc2ccc(C)cc2s1	u	12	4	-8%	27	u
Cc1c(Cl)cccc1NC(=O)C(C)N(c1ccccc1)S(C)(=O)=O (centres undefined)	x	x	x	x	10	x
Cc1cc(C)[n+](C2C3CC4CC(C3)CC2C4)o1 (centres undefined)	3%	4	10	u	u	1.9µM*
O=C(N/N=C\c1ccc2c(c1)OCO2)c1ccco1	0%	28*	59*	196%	103	-8%
O=C(CC(Sc1ccccc1)c1cccs1)c1ccco1 (centres undefined)	-6%	26*	57*	-8%	9	80%
COc1ccc(CC(=O)Nc2ccccc2N2CCCC2)cc1OC	-27%	-4	-5	u	-22	-16%
CCOC(=O)c1c(C)[nH]c(C=Nc2ccc(OC)cc2)c1O	7%	20*	84*	-21%	85	15µM*
CN(c1ccccc1)c1cc(Br)nc(Br)c1	6%	x	x	x	-34	x
O=C(O)c1cc(Br)ccc1NN=C1CCCCC1	34%	21*	18	6%	-12	10%
CCOc1ccccc1OCCC(=O)N1CCN(S(=O)(=O)c2ccccc2[N+](=O)[O-])CC1	-9%	x	x	12µM*	u	u
CN1CCN(NC(=S)Nc2ccc(Oc3ccccc3)cc2)CC1	u	-2	-3	-17%	-67*	u
COc1cc2c(cc1OC)[C@@H]1C(=O)c3ccc4c(c3O[C@@H]1CO2)C[C@H](C(C)C)O4	0.32µM*	-1	-6	u	-94*	u
Cc1ccc(NC(=O)c2cnc(SCC(=O)N3CCOCC3)n(C)c2=O)cc1	x	x	x	x	59	x
CCN(CC)CCN1C(=O)c2ccccc2NC1c1ccc(N(C)C)cc1 (centres undefined)	12%	30	66	0.41µM*	24	x
COc1ccc(-c2ccc(NS(=O)(=O)c3ccc(OC)c(OC)c3)cc2)nn1	x	x	x	x	-11	x
CCOC(=O)C1=C(NC(=O)c2ccc(Br)o2)Nc2ccccc2N=C1	u	-5	-3	1.7µM*	-28	1.9µM*
O=C(/C=C/c1ccc(Br)cc1)NC(=O)c1ccccc1O	0%	32*	46	83%	-102*	u
CC1CCC(C(C)C)C(O)C1 (centres undefined)	x	-8	-3	9%	x	11%
COc1cc2c(C(=O)N3CCN(C)CC3)c(C)n(-c3ccccc3)c2cc1Br	1%	11	-5	4.7µM*	2	1.5µM*
COc1ccc(Cc2nc3ccc(C(=O)NCC4COCCO4)cc3o2)cc1OC (centres undefined)	-3%	34*	10	2%	27	15%
NC(=O)NC(Cc1ccccc1)C(=O)NNC(=O)COc1ccccc1Cl (centres undefined)	15%	x	x	x	5	x
Cc1ccc(CNc2ccc(-c3nc(-c4ccncc4)no3)cc2[N+](=O)[O-])cc1	x	x	x	x	6	x
SMILES	HCV inhibitor	CHX counter	Shiga inhibitor	Pf growth 48h	HCMV antiviral	Pf growth 96h
CCN1C(=O)/C(=C/c2nc3ccccc3c(=O)[nH]2)c2ccccc21	12%	26*	-3	-2%	12	20%
O=[N+]([O-])c1ccc(NN=C2CCCCC2)c([N+](=O)[O-])c1	-3%	x	x	x	-33	x
CC(C)c1ccc(C(=O)CC2(O)C(=O)N(CN3CCOCC3)c3ccccc32)cc1 (centres undefined)	-3%	39*	64*	37%	-2	12µM*
O=C(CSc1ccc(Cl)cc1)c1ccco1	-21%	42	65*	17%	x	u
CN1/C(=C\C(=S)NC(=O)c2ccccc2Cl)C(C)(C)c2ccccc21	u	-3	40	u	-84*	u
O=C(COC(=O)c1ccc2ncsc2c1)NCc1cccc(Cl)c1	-9%	x	x	101%	u	87%
O=C(CN1C(=O)c2ccccc2S1(=O)=O)c1cccc(Br)c1	-3%	1	-8	13%	-32	200%
CCn1c(O)c(N=NC(=O)C(O)c2ccccc2)c2ccccc21 (centres undefined)	-28%	1	31	1%	12	31%
O=C(CN1C(=O)NC2(CCc3ccccc32)C1=O)c1ccc(F)c(F)c1 (centres undefined)	11%	x	x	-15%	-36	9%
Cc1ccc(CN2CCCC(C(=O)c3cccc(C(F)(F)F)c3)C2)o1 (centres undefined)	u	13	-21	-4%	-30	-19%
O=C(Oc1ccc[nH]c1=O)c1ccc(F)cc1	x	x	x	x	-19	x
COc1cccc(C2NC(=S)NC3=C2CCc2ccccc23)c1 (centres undefined)	u	8	35	-24%	u	u
CCc1ccc(NC(=O)c2ccc(C3SCC(=O)N3CCc3ccccc3)cc2)cc1 (centres undefined)	u	-4	8	x	-36	u
CC[C@H](C)Cc1cn([C@@H](CCCN=C(NC(=O)OC(C)(C)C)NC(=O)OC(C)(C)C)C(=O)NCCCCCCCCCCC(=O)N2CCN(C(=O)OC(C)(C)C)CC2)nn1	0%	x	x	1µM*	x	1.5µM*
CN=Cc1sc2ccccc2c1O	-2%	19*	33	6%	-1	u
Cc1cc(C)cc(OCc2cc(=O)n3c(-c4ccccc4)csc3n2)c1	x	x	x	x	7	x
CCOc1ccc(C(O)(c2ccccc2)C(CN2CCCC2)c2ccccc2)cc1 (centres undefined)	-23%	-2	20	12µM*	u	121%
CCOC(=O)c1sc2ncn(CC(=O)Nc3cc(C)cc(C)c3)c(=O)c2c1C	x	x	x	x	16	x
Cc1noc(C)c1S(=O)(=O)Nc1ccc(O)c2c(=O)cc(-c3ccccc3Cl)oc12	1%	-3	-1	18%	-28	4%
Cc1cc(SCc2ccc(Br)cc2)nc(=O)[nH]1	6%	40*	19	33%	24	1%
Cc1ccc(-n2c(C)nc3c(cnn3-c3ccccc3C)c2=O)cc1F	x	x	x	x	10	x
CCc1ccc(C2=C(C)C(N3CCC(C(=O)NCCc4ccco4)CC3)=NS2(=O)=O)cc1	x	x	x	x	-62*	x
COc1ccc(C(=O)C2CCCN(Cc3sc(N4CCCC4)nc3Cl)C2)c(OC)c1 (centres undefined)	u	14	22	u	-72*	u
COc1ccc(NC(=S)Nc2ccc(OCc3ccccc3)cc2)cc1OC	5%	15	16	8%	9	82%
O=c1cccc2n1CC1CC2CN(Cc2c(F)cccc2Cl)C1 (centres undefined)	18%	-2	14	-14%	9	9.3µM*
O=C(Nc1ccc(N2CCOCC2)cc1)c1ccc2ncsc2c1	u	x	x	x	5	x
